# Results filed as inconclusive are left out. Active and inactive are the calls of the source. The call rests on the fitted dose curve; in most records, active means well fitted curve in the direction sought with a large enough effect; inconclusive means small, poorly fitted or top-dose-only effect, or another doubt; inactive means no such curve, though single readings can be large; an effect the other way counts as inactive or inconclusive.
# Target: Cellular tumor antigen p53 (Homo sapiens) (UniProt P04637)
# Sequence (P04637 whole entry, looked up): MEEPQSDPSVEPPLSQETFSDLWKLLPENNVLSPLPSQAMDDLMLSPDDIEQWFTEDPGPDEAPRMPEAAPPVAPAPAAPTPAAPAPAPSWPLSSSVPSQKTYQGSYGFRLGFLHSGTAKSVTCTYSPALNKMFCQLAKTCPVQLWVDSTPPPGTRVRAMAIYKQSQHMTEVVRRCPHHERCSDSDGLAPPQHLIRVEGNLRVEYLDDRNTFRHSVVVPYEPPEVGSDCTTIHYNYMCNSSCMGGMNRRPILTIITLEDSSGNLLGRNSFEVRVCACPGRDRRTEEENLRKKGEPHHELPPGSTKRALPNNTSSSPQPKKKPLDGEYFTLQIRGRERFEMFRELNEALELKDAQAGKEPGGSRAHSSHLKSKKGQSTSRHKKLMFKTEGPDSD
# Test: Primary qHTS for small molecule compounds that upregulate eGFP-tagged delta133p53alpha (in C-terminal) cells. (AID 2060324);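 further: 0% = DMSO wells and 100% = 57.5 µM 5-azacytidine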
# Conditions: NCI-H358 delta133p53alpha-eGFP (C-terminal tag), GFP fluorescence imaging, 24 h; series mostly up to 57.5 µM; GFP increase (activation): at the top concentration
# Procedure, shortened: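 Doxycycline (100 ng/ml, 24 h) first induced the eGFP fusion in NCI-H358 C-terminal-tag cells. Washed-out cells then received titrated compounds for 24 h at 37 °C before paraformaldehyde fixation, Hoechst staining and cytometric GFP quantification.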
row,SMILES,GFP increase (activation)
1,C=CCN1CCc2c(cc(O)c(O)c2Cl)C(c2ccccc2)C1 (stereo unspecified),0.181% (inactive)
2,N#C/C(=C\c1ccc(O)c(O)c1)C(=O)NCCc1ccccc1,16.9% (inactive)
3,COC(=O)C1=C(C)NC(C)=C(C(=O)OC)C1c1ccccc1[N+](=O)[O-],15.2% (inactive)
4,Cn1cc(C(F)(F)F)nc1-c1ccc(OCC(O)CNCCOc2ccc(O)c(C(N)=O)c2)cc1 (stereo unspecified),-4.02% (inactive)

# Target: Aldehyde dehydrogenase, mitochondrial (Homo sapiens) (UniProt P05091)
# Test: qHTS for Inhibitors of the Aldehyde Dehydrogenase Family (ALDH2) Primary screen (AID 2061308);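 further: plate controls were vehicle for no effect and reference inhibitor for full effect; nearly all actives have a fitted effect of over 55% in size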
# Conditions: ALDH2 enzyme inhibition qHTS, 1536-well; series mostly up to 56 µM; activity change, negative = inhibition: at the top concentration
row,SMILES,"activity change, negative = inhibition"
1,Cc1nc(N)sc1-c1ccnc(Nc2ccc(N3CCOCC3)cc2)n1,0.143% (inactive)
2,Cc1nc2c(-c3cnc(N)nc3)nc(N3CCOCC3)nc2n1C(C)C,17.1% (inactive)
3,CCc1cccc(CC)c1NC(=O)N1Cc2[nH]nc(NC(=O)c3ccc(N4CCN(C)CC4)cc3)c2C1,13% (inactive)
4,COc1cc2nccc(Oc3ccc(NC(=O)C4(C(=O)Nc5ccc(F)cc5)CC4)cc3)c2cc1OC,-0.8% (inactive)
5,COc1cc(N2CCC(O)CC2)ccc1Nc1cc(Nc2ccccc2S(=O)(=O)C(C)C)c2cc[nH]c2n1,-11.7% (inactive)
6,COc1ccc(-c2cc3nccn3c(Nc3ncccc3C(N)=O)n2)cc1OC,-11.2% (inactive)
7,Cn1c2ccccc2c2c3c(c4c5ccccc5n(CCC#N)c4c21)CNC3=O,-1.01% (inactive)
